A short description of this test: anti-His antibody binders, primary screen, artefact control for SMM control protein annotation, biochemical, small-molecule microarray, 635 nm fluorescence (AID 1128).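 Note: score merges feature fluorescence with signal-to-noise for each printed compound spot.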 Particulars: anti-His Alexa647 antibody binding, higher = more signal.
Take `CC(CCN1CCCc2nc(C)c(C)cc21)=NOC(C)CN1CCCCc2nc(C)c(C)cc21` (stereo unspecified): the composite z-score was 0.363.

`CCN1C(=O)[C@@H]2[C@H]3C(=CC[C@@H]2C1=O)C1(OCCCO1)[C@H]1O[C@H]1[C@H]3O`: the composite z-score turned out to be 0.841.

Compound `Cc1ccc(S(=O)(=O)N[C@@H]2COC(=O)[C@@H](C)COC(=O)CC=C[C@H]2C)cc1` had a composite z-score of 0.204.

Consider `COC(=O)C1=C(C)N(Cc2ccccc2)[C@]23O[C@](C(=O)OC)(C(=O)N2[C@@H]1c1ccccc1)C(C(=O)OC)=C3C(=O)OC`, for which the composite z-score came to 0.686.

In the case of `CC(C)CON=C1C[C@@H](O)[C@@H](O)[C@@H]2[C@@H]3C(=O)N(c4ccc(F)cc4F)C(=O)[C@@H]3CC[C@H]12`, the composite z-score turned out to be 0.686.

In the case of `CCOC(=O)CCN1C(=O)[C@H]2[C@H]3[C@H](O)[C@H](O)CC(=NOCC(C)C)[C@H]3CC[C@H]2C1=O`, the composite z-score was -0.0537.

Turning to `CC(C)=CCCC(C)=CCON=C1C[C@@H](O)[C@@H](O)[C@@H]2[C@@H]3C(=O)N(C(C)(C)C)C(=O)[C@@H]3CC[C@H]12`, the composite z-score is -0.119.

`C[C@H]1CC[C@H]2C(=O)O[C@H](COc3ccc(C(C)(C)C)cc3)CN2[C@@H]1c1ccc(Br)cc1` came in with a composite z-score of 2.63.

Compound `COC(=O)CC=C[C@@H](C)[C@@H](C=NO[C@@H]1O[C@H](COC(C)=O)[C@@H](OC(C)=O)[C@H](OC(C)=O)[C@H]1OC(C)=O)NS(=O)(=O)c1ccc(C)cc1` had a composite z-score of -0.588.

Consider `CCOC(=O)[C@H](CC(C)C)NC(=O)CCC1CC(OC(=O)NCc2cccc3ccccc23)CC2(CCCC(COC(=O)NCc3ccncc3)O2)O1` (stereo partly specified), for which the composite z-score worked out at 0.894.

The compound `CC(CCN1CCCc2nc(C)c(C)cc21)=NO[C@@H](C)c1cc(-c2c(C)cc(C)cc2C)no1` displayed a composite z-score of 1.4.

For `O=C1[C@H]2[C@H]3[C@H](O)[C@H](O)CC(=NO[C@@H]4O[C@H](CO)[C@@H](O)[C@H](O)[C@H]4O)[C@H]3CC[C@H]2C(=O)N1c1cccc(Oc2ccccc2)c1`, the composite z-score is 1.25.

For `CCOC(=O)NN=C1C[C@@H](O)[C@@H](O)[C@@H]2[C@@H]3C(=O)N(c4ccc(F)cc4F)C(=O)[C@@H]3CC[C@@H]12`, the composite z-score was found to be 0.508.

In turn, `C[C@H]1CC[C@H]2C(=O)OC(CO)CN2[C@@H]1c1ccc(Br)cc1` (stereo partly specified) gave a composite z-score of 0.58.

`Cn1c(=O)n2n(c1=O)[C@H]1[C@H](O)[C@@H]3O[C@@H]3C(=NOCc3ccccc3)[C@H]1CC2` registered a composite z-score of 0.192.

As to `O=c1n(-c2ccccc2)c(=O)n2n1CC[C@@H]1C(=NOCc3ccccc3)[C@H]3O[C@H]3[C@@H](O)[C@@H]12`, the composite z-score came to 0.103.

For the compound `C[C@@H]1CC[C@H]2C(=O)O[C@@H](Cc3ccccc3)CN2[C@H]1c1ccc(Br)cc1`, the composite z-score was 2.07.

In turn, `CO[C@H]1COC(=O)[C@@H](C)COC(=O)[C@H](C)NC(=O)CC=C[C@H]1C` had a composite z-score of -0.79.

For `CO[C@H]1COC(=O)CC=C[C@H](C)[C@@H](OC)COC(=O)[C@@H](C)COC(=O)CC=C[C@@H]1C`, the composite z-score was -0.756.

The compound `COC(=O)CC=C[C@@H](C)[C@@H](C=NOCC[C@@H]1C=C[C@H](OC(C)=O)[C@@H](COC(C)=O)O1)NS(=O)(=O)c1ccc(C)cc1` displayed a composite z-score of 2.34.

Compound `CCOC(=O)CCN1C(=O)[C@H]2[C@H]3[C@H](O)[C@H](O)CC(=NNC(=O)OCc4ccccc4)[C@@H]3CC[C@H]2C1=O` registered a composite z-score of 0.553.

As to `CC(C)=CCCC(C)=CCON=C1C[C@@H](O)[C@@H](O)[C@@H]2[C@@H]3C(=O)N(Cc4ccccc4)C(=O)[C@@H]3CC[C@@H]12`, the composite z-score came out at 0.546.

With `C[C@@H](ON=C1[C@H]2CCn3c(=O)n(-c4ccccc4)c(=O)n3[C@H]2[C@H](O)[C@@H]2O[C@H]12)c1cn([C@@H]2COC[C@H]2O)nn1`, the composite z-score was -0.0522.

The compound `COc1cc(O)c(C(=O)C=Cc2ccc3c(c2)OCO3)c(OC)c1` gave a composite z-score of -0.132.

Regarding `COC(=O)CC=C[C@@H](C)[C@@H](C=NO[C@H](C)c1cn([C@H](CO)Cc2ccccc2)nn1)NS(=O)(=O)c1ccc(C)cc1`, the composite z-score stood at 2.47.

Take `COc1ccc(O[C@H]2C=C[C@@H](c3ccccc3)O[C@@H]2COC(=O)CCC(C)=NO[C@@H]2O[C@H](COC(C)=O)[C@@H](OC(C)=O)[C@H](OC(C)=O)[C@H]2OC(C)=O)cc1`: the composite z-score turned out to be 0.487.

Consider `CCOC(=O)NN=C1C[C@@H](O)[C@@H](O)[C@@H]2[C@@H]3C(=O)N(Cc4ccc5c(c4)OCO5)C(=O)[C@@H]3CC[C@H]12`, for which the composite z-score is -0.0164.

In turn, `CCOC(=O)[C@H](CC(C)C)NC(=O)CCC1CC(OC(=O)NCc2cccc3ccccc23)CC2(CCCC(COC(=O)NCCC(C)C)O2)O1` (stereo partly specified) returned a composite z-score of -0.121.

`CC(C)=CCCC(C)=CCON=C1C[C@@H](O)[C@@H](O)[C@@H]2[C@@H]3C(=O)N(C[C@@H]4CCCO4)C(=O)[C@@H]3CC[C@H]12` registered a composite z-score of 1.39.

`CC=CC1=C(CO)C(=O)[C@@H]2O[C@@H]2C1=O` gave a composite z-score of 0.366.

As for `CO[C@H]1COC(=O)CCC[C@@H](C)[C@H](OC)COC(=O)[C@@H](C)NC(=O)CC=C[C@@H]1C`, the composite z-score is -0.132.

Regarding `COc1ccc(O[C@H]2C=C[C@@H](c3ccccc3)O[C@@H]2COC(=O)CCC(C)=NOC[C@@H](O)[C@H]2O[C@@H]3OC(C)(C)O[C@@H]3[C@H]2O)cc1`, the composite z-score stood at 0.977.

As for `O=C(NN=C1C[C@@H](O)[C@@H](O)[C@@H]2[C@@H]3C(=O)N(Cc4ccccc4)C(=O)[C@@H]3CC[C@@H]12)OCc1ccccc1`, the composite z-score came out at 0.298.

As for `CCOC(=O)[C@H](CC(C)C)NC(=O)CCC1CC(OC(=O)NCc2cccc3ccccc23)CC2(CCCC(COC(=O)NCCc3ccc(Cl)cc3)O2)O1` (stereo partly specified), the composite z-score worked out at 0.372.

As to `CO[C@@H]1C=CCC(=O)N2CCC[C@H]2C(=O)OC[C@@H](C)C(=O)OC[C@H]1C`, the composite z-score was 0.21.

The compound `CC(C)CON=C1C[C@@H](O)[C@@H](O)[C@@H]2[C@@H]3C(=O)N(C4CCCCC4)C(=O)[C@@H]3CC[C@H]12` returned a composite z-score of 0.55.
